Rows were chosen to be rich in hits. Some 0.65% of all compounds tested hit in one or more screens of this group.
NS1 inh – qHTS Assay for Inhibitors of Influenza NS1 Protein Function. AID 2326, 2010. 270,000 compounds, 0.4% hits. Potency, µM (series often up to 46.1 µM); also: actives are rising curves; nearly all actives have a fitted effect of over 50% in size
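In this qHTS, NS1 from influenza A is expressed in budding yeast, where it slows growth. Cells are switched from glucose to 2% galactose medium (pH 6.0, -URA), treated with compound, and growth recovery is read at OD600.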
SARS PLpro yeast-1 – qHTS of Yeast-based Assay for SARS-CoV PLP; S. cerevisiae expressing SARS-CoV PLpro, growth rescue; 330,000 compounds, 0.19% hits; Potency, µM (titrated, usually from 32.9 µM), usual class: activators; AID 485353, 2010; also: nearly all actives have a fitted effect of over 55% in size
AMA1-RON2 inh – qHTS for Inhibitors of AMA1-RON; Towards Development of Antimalarial Drug Lead: Primary Screen; Plasmodium falciparum AMA1 (3D7) - RON2 peptide interaction; AlphaScreen AMA1-biotinylated RON2 peptide binding; Potency, µM (titrated, usually from 58.2 µM), hits mostly inhibitors; 360,000 compounds, 0.2% hits; AID 720542, 2013; active = well fitted inhibition curve with a large enough effect; inconclusive = small, poorly fitted or top-dose-only effect; inactive = no such curve, though single readings can be large or run the other way; also: nearly all actives have a fitted effect of over 45% in size
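AMA1 (3D7) with his tag at 25 nM final met compounds first, then biotinylated RON2 peptide at 25 nM; detection used donor plus acceptor beads, 10 µg/mL apiece, read by AlphaScreen after 30 min at room temperature.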
SARS PLpro yeast-2 – qHTS of Yeast-based Assay for SARS-CoV PLP: Hit Validation; shares compounds with SARS PLpro yeast-1; yeast expressing SARS-CoV PLpro, growth phenotype rescue; calls only; 1,000 compounds, 19% hits; call rule not given here
Large screens that a line does not name were inactive (follow-up assays come after a bar, where shown). Unless noted, calls follow the shape of the full dose curve.

CCC(=O)Nc1ccc(NC(=S)NC(=O)c2cc3ccccc3o2)cc1	none
COc1ccc(OC(=O)COc2cc(C)ccc2C)cc1	none
Cc1ccccc1-c1csc(C(O)(c2ccccc2)C(F)(F)F)n1 (configuration not stated)	none (no result: NS1 inh, SARS PLpro yeast-1)
CCN1C(=NCCCCO)N[C@@H](c2ccccc2)C(C(=O)OC)=C1C	none (no result: AMA1-RON2 inh)
O=C(Nc1ccccc1C(=O)NC1CCCCC1)c1ccco1	none
COc1ccc(OC)c(CNC(=O)C2CCC(=O)N(CCCN3CCCC3=O)C2)c1 (configuration not stated)	none
O=C(Oc1c(CN2CCOCC2)cc(Cl)c2cccnc12)c1ccccc1F	SARS PLpro yeast-1 2.5µM (no result: NS1 inh) | SARS PLpro yeast-2 inconclusive
CN(C)c1ccc(CN(C(=O)c2cc3ccccc3oc2=O)C2CCS(=O)(=O)C2)cc1 (configuration not stated)	none
CCN1C(=NCc2ccccc2)N[C@@H](c2ccccc2)[C@H](C(=O)OC)[C@H]1C	SARS PLpro yeast-1 inconclusive | SARS PLpro yeast-2 inactive
COc1cccc(C(O)c2ncc(-c3ccc(Cl)cc3)[nH]2)c1 (configuration not stated)	none (no result: NS1 inh, SARS PLpro yeast-1)
CCOC(=O)c1cnn(Cc2ccc(C)cc2)c1N	none (no result: NS1 inh)
Cn1cc(/C=C(\C#N)C(=O)Nc2ncc(Cc3cccc(Cl)c3)s2)c2ccccc21	none (no result: AMA1-RON2 inh)
Nc1ccc(C(=O)O)c(O)c1	none
CC(C)(C)C(=O)Nc1ccc(C(=O)N/N=C/c2ccccc2OC(=O)c2ccccc2)cc1	none
Cc1cccc(C(=O)OCC(=O)Nc2c(C)n(C)n(-c3ccccc3)c2=O)c1	none (no result: NS1 inh)
C=CCn1c(SCC(=O)Nc2ccc(OC)cc2)nc2c([nH]c3ccccc32)c1=O	none
CCCCCCC(=O)Nc1nc(C)c(-c2csc(Nc3cc(OC)ccc3OC)n2)s1	SARS PLpro yeast-1 inconclusive | SARS PLpro yeast-2 inactive
CC(C)(C)OC(=O)CNC(=O)c1[nH]cnc1C(=O)N[C@@H](Cc1ccccc1)C(=O)OC(C)(C)C	none
COc1ccc(C(CNC(=O)c2cc(C)on2)N(C)C)cc1 (configuration not stated)	none
COc1ccc(S(=O)(=O)Nc2cccc3c2O[C@H](CN(C)Cc2ccc(Cl)c(Cl)c2)[C@@H](C)CN([C@H](C)CO)C3=O)cc1	SARS PLpro yeast-1 inconclusive (no result: NS1 inh) | SARS PLpro yeast-2 inconclusive
CC(C)(C)NC(=O)NC(=O)CN1CCN(c2ccccc2)CC1	none (no result: NS1 inh)
CCOC(=O)C1=C(CSc2nc3c(cc2C#N)CN(C)CC3)OC(N)=C(C#N)C1c1ccccc1 (configuration not stated)	none
C[C@@H](C(=O)Nc1ccc2ccccc2c1)[C@H]1C[C@]1(C)[C@H](NS(=O)(=O)c1ccc(-c2ccccc2)cc1)c1ccccc1	NS1 inh inconclusive
CCC1CCCCN1C(=O)COc1ccc(N(C)S(=O)(=O)c2ccc(C)cc2)cc1 (configuration not stated)	none
O=C(COc1ccc2ccccc2c1)N1CCN(C(=O)c2ccco2)CC1	none (no result: NS1 inh)
CCOC(=O)N1CCN(Cc2nc3cc(NC(=O)c4ccco4)ccc3n2C)CC1	none
Cc1cc(C(=O)CSc2nnc(-c3ccc(Cl)cc3)n2C)c(C)n1CC1CCCO1 (configuration not stated)	none
COc1ccc(/C=N/NC(=O)c2ccc(CN3C(=O)c4cccc5cccc3c45)cc2)cc1O	none (no result: NS1 inh)
Cc1ccc(C2=NC(C)(C)NC2=O)cc1	SARS PLpro yeast-1 inconclusive | SARS PLpro yeast-2 inactive
O=S(=O)(c1ccc2ccccc2c1)N1CCOCC1	none
CC(C)C[C@H](NC(=O)c1nc[nH]c1C(=O)N[C@@H](CCCCNC(=O)OC(C)(C)C)C(=O)OC(C)(C)C)C(=O)OCc1ccccc1	NS1 inh inconclusive
COc1cccc(-c2cc(=O)c3cc(NC(=O)c4ccccc4)ccc3[nH]2)c1	none
O=C1CNC(=S)N1CCOc1ccccc1	none
CCOc1ccc(CNCCN2CCCC2)cc1	AMA1-RON2 inh inconclusive
COc1ccc(Nc2nc(C)cc(C)c2C#N)cc1	none
COc1ccc(/C=C(\C#N)C(=O)OCC(=O)NCc2ccccc2Cl)cc1	none
Cn1nc(C#N)c(=O)[nH]c1=O	none (no result: NS1 inh, SARS PLpro yeast-1)
CCN1C[C@@H]2[C@@H]3C(=O)N(C)C(=O)[C@@H]3[C@](CC)(C(=O)OC)N2C1=NC	SARS PLpro yeast-1 3.55µM (no result: NS1 inh) | SARS PLpro yeast-2 inactive
Cc1ccc(S(=O)(=O)Nc2ccc(O)c3ncccc23)cc1	SARS PLpro yeast-1 inconclusive | SARS PLpro yeast-2 active
Cn1c2ccsc2c2cnn(Cc3ccc(F)cc3)c(=O)c21	none (no result: NS1 inh, AMA1-RON2 inh)
COc1ccc(CC(=O)N2CCN(S(=O)(=O)c3cc(Cl)ccc3Cl)CC2)cc1	none (no result: NS1 inh)
C=CCn1c(SCC(=O)Nc2cc(C)on2)nc2c([nH]c3ccccc32)c1=O	SARS PLpro yeast-1 inconclusive | SARS PLpro yeast-2 inactive
CCc1nc2sc3c(O)cc(=O)[nH]c3c2cc1C	none (no result: NS1 inh)
O=C(O)CCC(=O)N1CCc2cc(S(=O)(=O)NCc3ccc(Cl)cc3)ccc21	none
COc1ccc2[nH]c(=O)c(C(=O)O)cc2c1	none (no result: NS1 inh)
O=C(NCc1ccccc1CN1CCOCC1)c1ccc(-n2cccn2)cc1	none (no result: NS1 inh)
CN1CCN(/N=C/c2nc(-c3cccc([N+](=O)[O-])c3)n3ccccc23)CC1	none
O=C(O)c1ccc2c(c1)-c1cc(C(=O)O)ccc1S2(=O)=O	none
C=CCn1c(SCC(=O)NC(=O)NCCC)nnc1C1CCCCC1	none
COc1ccc(NC(=S)N2CCN(C(=O)C3CCCO3)CC2)cc1 (configuration not stated)	none
CN(C)S(=O)(=O)c1ccc(F)c(C(=O)Nc2ccccc2C(=O)NC2CC2)c1	none (no result: NS1 inh)
CCn1c(SCC(=O)NC2CCCC2)nnc1-c1ccccn1	none
COc1ccc(Nc2nnc(SC(C(=O)Nc3cc(C)ccc3C)c3ccccc3)s2)cc1 (configuration not stated)	none (no result: NS1 inh)
CCOc1ccccc1Nc1nnc(SCc2nnc(-c3cc(OC)c(OC)c(OC)c3)o2)s1	SARS PLpro yeast-1 inconclusive | SARS PLpro yeast-2 inactive
O=C(NC(=S)Nc1ccccn1)c1ccco1	SARS PLpro yeast-1 3.2µM | SARS PLpro yeast-2 inactive
O=C(CCl)NC(Cc1c[nH]c2ccc(OCc3ccccc3)cc12)C(=O)O (configuration not stated)	none
CC1(C)C(=O)C2(CCCCC2)C(=O)OC1c1cccn1-c1ccc([N+](=O)[O-])cc1 (configuration not stated)	SARS PLpro yeast-1 inconclusive | SARS PLpro yeast-2 inconclusive
C/C(=C\C(=O)c1ccc(C)o1)Nc1ccc2c(c1)OCO2	SARS PLpro yeast-1 inconclusive | SARS PLpro yeast-2 inactive
Cc1ncc(C23CC4CC(CC(C4)C2)C3)[nH]1	SARS PLpro yeast-1 13µM | SARS PLpro yeast-2 inactive
O=S(=O)(c1ccc2ccccc2c1)N(CC(O)CN1CCOCC1)c1ccccc1 (configuration not stated)	SARS PLpro yeast-1 inconclusive | SARS PLpro yeast-2 inactive

High-throughput results from PubChem BioAssay.
